Reference: the supplement of paper PMC10849652
The full data set covers some 7,900 targets. This sample favours those with a hit. About 0.6% of all pairs of compound and target were hits.

Compound: CCn1cc(-c2ccnc3[nH]c(-c4cccc(CN(C)C)c4)cc23)c(-c2ccc(NC(=O)N(C)C)cc2)n1
Assay: log2 fold change, soluble protein after heating vs DMSO (PISA); higher = thermal stabilisation; K562 cells, 10 uM, 30 min; active = over 0.2 and 3.5 SD of the protein, either way, in both replicates (recomputed)
Summary of the method: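 Quantification of soluble protein used TMTpro 16plex LC-MS/MS, with channel sums equalised. Samples were the supernatant after 21,000xg for 90 min of pooled aliquots from K562 cells (2×10^6 cells/mL) treated with 10 μM compound for 30 min, heated for 3 min over 48°C-58°C, and extracted in PBS with 0.5% NP-40 at 4°C. Values, from duplicates, describe thermal stability against control samples on a log2 fold-change scale.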

Chain of UniProt Q07820 (Q07820 whole entry, looked up): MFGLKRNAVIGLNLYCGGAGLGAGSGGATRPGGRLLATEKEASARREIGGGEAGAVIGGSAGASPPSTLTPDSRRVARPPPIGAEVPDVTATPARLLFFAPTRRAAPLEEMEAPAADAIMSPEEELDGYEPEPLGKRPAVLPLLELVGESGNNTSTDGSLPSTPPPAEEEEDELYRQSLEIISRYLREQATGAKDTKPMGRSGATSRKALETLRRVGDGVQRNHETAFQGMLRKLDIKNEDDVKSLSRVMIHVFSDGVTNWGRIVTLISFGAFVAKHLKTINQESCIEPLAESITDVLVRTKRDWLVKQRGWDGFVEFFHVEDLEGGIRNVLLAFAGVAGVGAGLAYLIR
Chain of UniProt Q96PC5 (Q96PC5 whole entry, looked up): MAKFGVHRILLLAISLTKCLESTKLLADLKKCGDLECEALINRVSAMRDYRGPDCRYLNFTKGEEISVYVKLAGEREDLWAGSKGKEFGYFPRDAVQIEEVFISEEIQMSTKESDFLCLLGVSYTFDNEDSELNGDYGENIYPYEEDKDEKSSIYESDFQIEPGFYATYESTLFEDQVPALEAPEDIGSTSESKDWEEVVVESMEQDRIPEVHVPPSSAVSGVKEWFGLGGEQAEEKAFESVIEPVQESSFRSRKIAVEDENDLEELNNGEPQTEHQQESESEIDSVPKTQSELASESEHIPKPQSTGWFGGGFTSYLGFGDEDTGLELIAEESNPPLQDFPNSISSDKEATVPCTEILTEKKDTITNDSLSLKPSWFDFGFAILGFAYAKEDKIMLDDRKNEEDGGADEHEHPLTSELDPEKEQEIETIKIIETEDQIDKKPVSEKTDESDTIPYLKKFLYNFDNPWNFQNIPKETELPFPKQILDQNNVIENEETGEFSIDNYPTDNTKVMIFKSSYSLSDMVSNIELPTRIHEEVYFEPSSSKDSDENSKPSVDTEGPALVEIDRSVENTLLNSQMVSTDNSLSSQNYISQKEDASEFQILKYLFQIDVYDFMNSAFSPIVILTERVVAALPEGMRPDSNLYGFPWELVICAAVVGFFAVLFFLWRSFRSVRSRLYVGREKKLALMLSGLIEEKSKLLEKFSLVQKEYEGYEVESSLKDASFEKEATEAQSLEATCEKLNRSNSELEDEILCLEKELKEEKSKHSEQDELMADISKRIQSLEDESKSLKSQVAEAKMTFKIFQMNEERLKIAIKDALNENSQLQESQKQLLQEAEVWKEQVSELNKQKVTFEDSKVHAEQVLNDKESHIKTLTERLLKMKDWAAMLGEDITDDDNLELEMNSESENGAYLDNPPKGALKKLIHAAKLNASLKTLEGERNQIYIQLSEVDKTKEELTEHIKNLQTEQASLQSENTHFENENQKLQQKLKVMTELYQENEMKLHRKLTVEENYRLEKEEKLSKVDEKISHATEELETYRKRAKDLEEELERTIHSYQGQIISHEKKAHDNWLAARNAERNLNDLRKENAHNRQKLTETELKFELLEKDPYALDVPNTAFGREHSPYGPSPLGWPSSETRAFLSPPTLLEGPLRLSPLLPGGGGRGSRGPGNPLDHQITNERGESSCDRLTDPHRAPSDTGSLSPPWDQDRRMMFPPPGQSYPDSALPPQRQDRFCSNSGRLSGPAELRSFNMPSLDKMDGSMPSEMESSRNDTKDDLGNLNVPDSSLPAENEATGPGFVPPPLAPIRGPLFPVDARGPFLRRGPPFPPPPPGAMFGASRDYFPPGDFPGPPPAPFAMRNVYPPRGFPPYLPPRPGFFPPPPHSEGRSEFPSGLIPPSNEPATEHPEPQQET
Chain of UniProt Q14681 (Q14681 whole entry, looked up): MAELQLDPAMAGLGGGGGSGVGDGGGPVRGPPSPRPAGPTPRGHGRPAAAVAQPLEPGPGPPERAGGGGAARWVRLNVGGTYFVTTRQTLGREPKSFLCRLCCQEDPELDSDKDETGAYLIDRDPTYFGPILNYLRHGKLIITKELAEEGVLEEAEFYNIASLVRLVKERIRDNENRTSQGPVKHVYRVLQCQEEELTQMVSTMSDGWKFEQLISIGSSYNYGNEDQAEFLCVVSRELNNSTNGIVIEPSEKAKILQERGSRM
Chain of UniProt Q9NQ29 (Q9NQ29 whole entry, looked up): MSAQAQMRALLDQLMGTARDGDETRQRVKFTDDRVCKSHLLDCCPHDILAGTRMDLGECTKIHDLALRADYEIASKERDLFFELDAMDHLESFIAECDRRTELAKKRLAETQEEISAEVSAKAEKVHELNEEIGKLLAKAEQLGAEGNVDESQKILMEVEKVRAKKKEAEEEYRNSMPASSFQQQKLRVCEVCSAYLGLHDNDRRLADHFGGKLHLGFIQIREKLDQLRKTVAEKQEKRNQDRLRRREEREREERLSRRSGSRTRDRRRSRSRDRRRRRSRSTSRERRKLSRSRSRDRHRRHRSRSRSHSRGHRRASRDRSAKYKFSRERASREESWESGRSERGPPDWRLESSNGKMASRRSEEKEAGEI
Chain of UniProt A1L0T0 (A1L0T0 whole entry, looked up): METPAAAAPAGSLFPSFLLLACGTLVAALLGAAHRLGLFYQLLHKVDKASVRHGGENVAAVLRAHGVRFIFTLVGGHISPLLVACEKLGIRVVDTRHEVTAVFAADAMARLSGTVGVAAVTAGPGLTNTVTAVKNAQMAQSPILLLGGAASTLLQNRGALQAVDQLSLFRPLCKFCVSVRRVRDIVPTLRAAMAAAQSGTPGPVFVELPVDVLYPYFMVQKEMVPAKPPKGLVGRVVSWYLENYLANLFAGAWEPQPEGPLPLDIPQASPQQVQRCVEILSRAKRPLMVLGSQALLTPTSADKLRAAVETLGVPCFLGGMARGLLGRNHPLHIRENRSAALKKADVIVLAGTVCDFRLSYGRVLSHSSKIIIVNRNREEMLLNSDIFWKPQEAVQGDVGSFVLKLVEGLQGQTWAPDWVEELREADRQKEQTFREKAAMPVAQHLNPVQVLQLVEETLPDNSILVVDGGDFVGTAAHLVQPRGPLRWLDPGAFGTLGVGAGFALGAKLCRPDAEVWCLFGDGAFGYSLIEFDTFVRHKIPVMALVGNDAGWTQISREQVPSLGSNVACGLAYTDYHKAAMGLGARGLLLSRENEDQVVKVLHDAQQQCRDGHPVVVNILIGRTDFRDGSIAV
Chain of UniProt Q71RC2 (Q71RC2 whole entry, looked up): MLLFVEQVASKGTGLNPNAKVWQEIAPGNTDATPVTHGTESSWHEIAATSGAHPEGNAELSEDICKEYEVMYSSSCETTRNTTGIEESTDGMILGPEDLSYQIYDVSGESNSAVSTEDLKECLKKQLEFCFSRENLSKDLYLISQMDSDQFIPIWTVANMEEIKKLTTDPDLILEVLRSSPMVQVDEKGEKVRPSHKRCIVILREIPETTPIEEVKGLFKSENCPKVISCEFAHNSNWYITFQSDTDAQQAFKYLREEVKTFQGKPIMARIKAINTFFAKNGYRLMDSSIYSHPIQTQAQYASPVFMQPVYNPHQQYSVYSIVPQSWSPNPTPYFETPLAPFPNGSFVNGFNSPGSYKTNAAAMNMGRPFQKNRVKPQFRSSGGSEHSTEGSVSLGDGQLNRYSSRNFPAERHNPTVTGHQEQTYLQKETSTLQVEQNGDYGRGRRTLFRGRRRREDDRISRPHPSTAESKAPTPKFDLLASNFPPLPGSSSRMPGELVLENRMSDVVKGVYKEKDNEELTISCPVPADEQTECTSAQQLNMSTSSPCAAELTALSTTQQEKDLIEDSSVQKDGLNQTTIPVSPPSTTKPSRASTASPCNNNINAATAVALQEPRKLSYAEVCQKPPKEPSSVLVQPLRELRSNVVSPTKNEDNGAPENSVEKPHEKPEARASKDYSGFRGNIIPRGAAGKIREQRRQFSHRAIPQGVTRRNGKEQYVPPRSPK
Chain of UniProt O95568 (O95568 whole entry, looked up): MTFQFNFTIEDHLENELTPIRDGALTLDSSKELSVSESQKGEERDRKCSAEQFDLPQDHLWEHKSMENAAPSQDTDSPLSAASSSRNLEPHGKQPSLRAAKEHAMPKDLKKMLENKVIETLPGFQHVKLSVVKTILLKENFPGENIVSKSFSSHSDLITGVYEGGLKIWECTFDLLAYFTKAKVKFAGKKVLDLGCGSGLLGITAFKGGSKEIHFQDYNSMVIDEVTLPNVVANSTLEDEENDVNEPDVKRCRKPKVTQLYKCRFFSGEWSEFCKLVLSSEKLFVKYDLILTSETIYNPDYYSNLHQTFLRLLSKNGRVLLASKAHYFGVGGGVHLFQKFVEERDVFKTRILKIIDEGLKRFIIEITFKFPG
Chain of UniProt P07948 (P07948 whole entry, looked up): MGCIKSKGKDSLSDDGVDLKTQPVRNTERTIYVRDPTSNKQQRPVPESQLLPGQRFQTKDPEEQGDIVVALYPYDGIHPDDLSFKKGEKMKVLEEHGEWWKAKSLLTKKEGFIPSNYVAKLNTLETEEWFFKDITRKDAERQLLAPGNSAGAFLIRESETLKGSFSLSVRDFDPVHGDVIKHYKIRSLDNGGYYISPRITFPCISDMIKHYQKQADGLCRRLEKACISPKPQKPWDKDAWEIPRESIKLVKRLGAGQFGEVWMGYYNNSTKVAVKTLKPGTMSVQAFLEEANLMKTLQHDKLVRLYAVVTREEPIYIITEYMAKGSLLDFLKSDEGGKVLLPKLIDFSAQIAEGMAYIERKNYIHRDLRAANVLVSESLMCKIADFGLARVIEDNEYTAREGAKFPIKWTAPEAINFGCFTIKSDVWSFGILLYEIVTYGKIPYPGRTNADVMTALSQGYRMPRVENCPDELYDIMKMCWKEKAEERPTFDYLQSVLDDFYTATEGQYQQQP
Chain of UniProt Q9GZY8 (Q9GZY8 whole entry, looked up): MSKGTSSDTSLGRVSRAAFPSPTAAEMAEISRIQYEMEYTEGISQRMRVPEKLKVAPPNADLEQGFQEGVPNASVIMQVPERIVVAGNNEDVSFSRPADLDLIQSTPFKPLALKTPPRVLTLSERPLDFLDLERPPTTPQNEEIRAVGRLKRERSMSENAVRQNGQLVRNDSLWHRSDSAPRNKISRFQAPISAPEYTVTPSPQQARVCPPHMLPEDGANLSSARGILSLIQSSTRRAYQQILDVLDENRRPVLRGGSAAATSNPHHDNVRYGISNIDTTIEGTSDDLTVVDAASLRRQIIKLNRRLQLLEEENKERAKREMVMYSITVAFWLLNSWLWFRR

log2 fold change, inactive:
KIAA1324L (UniProt A8MWY0) -0.019
MIER1 isoform 12 (UniProt Q8N108) -0.095
MIA2 (UniProt Q96PC5) 0.054
LIMA1 isoform 4 (UniProt Q9UHB6) 0
METTL18 (UniProt O95568) 0
KIF21A isoform 4 (UniProt Q7Z4S6) -0.121
LUC7L (UniProt Q9NQ29) 0.01
KEL (UniProt P23276) -0.013
LEO1 (UniProt Q8WVC0) -0.051
LARP4 isoform 4 (UniProt Q71RC2) 0.07
MFF (UniProt Q9GZY8) 0.043
MFN1 (UniProt Q8IWA4) -0.024
MCL1 (UniProt Q07820) -0.032
LYN (UniProt P07948) -0.095
ILVBL (UniProt A1L0T0) 0.042
KCTD2 (UniProt Q14681) -0.024
